Here are results for seven compounds from PubChem BioAssay (Tox21).

A short description of assay [1]: qHTS assay to identify small molecule antagonists of the vitamin D receptor (VDR) signaling pathway - cell viability counter screen (AID 743225). Note: % is set by controls: 0 for no effect and ±100 for the full control effect; nearly all actives have a fitted effect of over 50% in size. Summed up: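 VDR-bla HEK 293T cells, 4 h pre-incubation at 37C, then compound plus 1-alpha,25-dihydroxyvitamin D3 (3 nM final) for 16 h. After the beta-lactamase FRET read, CellTiter-Glo was added to the same wells; luminescence after 30 min at room temperature.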
For orientation: In qHTS, concentration-response curves come from the screen itself.

Assay [2] in a line: qHTS assay to identify small molecule agonists of the NFkB signaling pathway - cell viability counter screen (AID 1159515; calls by dose curve; note: series mostly up to about 61 µM; % is set by controls: 0 for no effect and ±100 for the full control effect; nearly all actives have a fitted effect of over 55% in size). Summed up: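 Parallel cytotoxicity counter screen in ME-180 cells carrying an NFkB-response-element beta-lactamase reporter, 2,000 cells/well. Compound exposure lasted 5 hr at 37 C, 5% CO2. Cell viability was quantified by CellTiter-Glo luminescence.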
Assay [3] in a line: qHTS assay to identify small molecule agonists of the endoplasmic reticulum stress response signaling pathway (AID 1159516; active = well fitted activation curve with a large enough effect in the signal ratio in the repeat runs, not every such curve was filed as active; the % refers to the signal ratio; note: % is set by controls: 0 for no effect and ±100 for the full control effect). Summed up:
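Using a HeLa line with an ESRE-driven beta-lactamase gene, agonist activity was measured by FRET substrate fluorescence (460 and 530 nm emission) after cells were treated with compounds for 5 hr at 37 C and 5% CO2.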

Assay [4] in a line: qHTS assay to identify small molecule agonists of the endoplasmic reticulum stress response signaling pathway - cell viability counter screen (AID 1159517; calls by dose curve;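 note: HeLa cells carrying an ER stress response element beta-lactamase reporter; series mostly up to about 61 µM; % is set by controls: 0 for no effect and ±100 for the full control effect; nearly all actives have a fitted effect of over 50% in size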). The essentials: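 After overnight attachment, ESRE-bla HeLa cells were treated with Tox21 library compounds for 5 hr. CellTiter-Glo luminescence, read 30 min post-addition at room temperature, reported viability.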
The nature of assay [5]: qHTS assay to identify small molecule antagonists of the retinoid-related orphan receptor gamma (ROR-gamma) signaling pathway - cell viability counter screen (AID 1159520). Note: % is set by controls: 0 for no effect and ±100 for the full control effect; nearly all actives have a fitted effect of over 50% in size. Summed up: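 Cytotoxicity was read from cellular ATP (CellTiter-Glo luminescence) after 16 hr at 37 C with 1 uM doxycycline induction. The inducer was added 2 hr after compound transfer to Tet-on ROR gamma CHO cells.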

For assay [6], the target named is Nuclear receptor ROR-gamma (Homo sapiens) (UniProt P51449). Briefly: qHTS assay to identify small molecule antagonists of the retinoid-related orphan receptor gamma (ROR-gamma) signaling pathway (AID 1159521;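 note: CHO cells with doxycycline inducible ROR-gamma driving an RORE luciferase reporter; top concentration of the series differs between compounds; % is set by controls: 0 for no effect and ±100 for the full control effect; nearly all actives have a fitted effect of over 50% in size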). The essentials:
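Tet-on RORγ CHO cells carrying a ROR response element–luciferase reporter were pretreated with compounds for 2 h, then induced with 1 uM (final) doxycycline hyclate for 16 h at 37 C. Antagonism was read as decreased ONE-Glo luminescence.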

Assay [7] is described as follows: qHTS assay to identify small molecule agonists of the AP-1 signaling pathway - cell viability counter screen (AID 1159525; calls by dose curve; note: nearly all actives have a fitted effect of over 55% in size). Summed up:
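Intracellular ATP by Cell Titer Glo luminescence (30 min, RT) in the same ME-180 AP-1-bla wells after the 5 h compound exposure at 37 °C. Normalised to tetra n-octyl ammonium bromide and DMSO controls.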

Assay [8] in a line: qHTS assay to identify small molecule agonists of the AP-1 signaling pathway (AID 1159526; calls by dose curve; note: % is set by controls: 0 for no effect and ±100 for the full control effect).
The target in assay [9] is Retinoic acid receptor RXR-alpha (Homo sapiens) (UniProt P19793). Briefly: qHTS assay to identify small molecule agonists of the RXR signaling pathway (AID 1159527; calls by dose curve; note: % is set by controls: 0 for no effect and ±100 for the full control effect; nearly all actives have a fitted effect of over 35% in size). Summed up:
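GeneBLAzer RXR-alpha-UAS-bla HEK 293T cells in medium with 2% charcoal-stripped FBS, pre-incubated 5 hr at 37 C, then exposed to compounds 16 hr. Beta-lactamase reporter read by FRET substrate, 2 hr room temperature, 460/530 nm emission.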

Assay [10] can be described thus: qHTS assay to identify small molecule agonists of the RXR signaling pathway - cell viability counter screen (AID 1159529). Summed up: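 RXR-alpha-UAS-bla HEK 293T cells in medium with 2% charcoal-stripped FBS were preincubated 5 hr, then exposed to compounds for 16 hr at 37 C. Viability was read as CellTiter-Glo luminescence after 30 min at room temperature.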
A short description of assay [11]: qHTS assay to identify small molecule antagonists of the retinoic acid receptor (RAR) signaling pathway (AID 1159552). Summed up:
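RARE-luc C3RL4 cells; cpds + 1 uM (final) retinol, 6 hr, 37 C/5% CO2; luciferase reagent, 30 min RT, luminescence readout. Inhibitors of retinol-driven signal scored.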

A short description of assay [12]: qHTS assay to identify small molecule agonists of the retinoic acid receptor (RAR) signaling pathway (AID 1159553). Note: potency is the fitted concentration of half-maximal effect. Summed up: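 Quantitative high-throughput format: the Tox21 10K library was tested on C3RL4 RARE-luciferase cells for 6 hr at 37 C and 5% CO2, with luminescence measured after a 30 min room-temperature reagent step.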
The nature of assay [13]: qHTS assay to identify small molecule antagonists of the estrogen related receptor (ERR) signaling pathway from Tox21 library - cell viability counter screen (AID 1224834). Note: % is set by controls: 0 for no effect and ±100 for the full control effect; nearly all actives have a fitted effect of over 30% in size. The essentials: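 Compounds in DMSO were pinned onto ERR cells that had been incubated for 6 h, and the plates were held at 37 C for 17.5 h. CellTiter-Fluor reagent was then added and fluorescence was measured after 30 min.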

Assay [14] is described as follows: qHTS assay to identify small molecule agonists of the vitamin D receptor (VDR) signaling pathway - cell viability counter screen (AID 743224). Note: nearly all actives have a fitted effect of over 50% in size. Note: potency is the fitted concentration of half-maximal effect. The essentials:
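Compounds were pin-transferred onto VDR-bla cells plated 4 h earlier; following 16 h incubation at 37C, cell viability was quantified by CellTiter-Glo luminescence after 30 min at room temperature.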

Assay [15] can be described thus: qHTS assay to identify small molecule antagonists of the retinoid acid receptor (RAR) signaling pathway - cell viability counter screen (AID 1159551). Note: % is set by controls: 0 for no effect and ±100 for the full control effect; nearly all actives have a fitted effect of over 35% in size. The essentials:
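ATP-based viability, C3RL4 cells, 6 h at 37 C with 1 uM final retinol co-added after compound; luminescence read 30 min post CellTiter-Glo, RT.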

Assay [16] addresses Luciferin 4-monooxygenase (Photinus pyralis) (UniProt P08659). Briefly: qHTS assay to identify small molecule inhibitors of firefly luciferase (AID 1224835). Note: nearly all actives have a fitted effect of over 25% in size. Note: potency is the fitted concentration of half-maximal effect. Summed up: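 Inhibition of purified Photinus luciferase is measured by luminescence. Substrate levels (D-luciferin, ATP) sit at their KM values. Each compound is tested in a concentration series.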
A short description of assay [17]: qHTS assay to identify small molecule antagonists of the estrogen related receptor (ERR) signaling pathway (AID 1224819). The essentials: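 ERR reporter cell line (NTP) plated at 2,000 cells/well, settled 6 h at 37C/5% CO2, then exposed to LOPAC compounds for 18 h at 37C. One-Glo luciferase luminescence read after 30 min at room temperature.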
The nature of assay [18]: qHTS assay to identify small molecule agonists of the estrogen related receptor (ERR) signaling pathway (AID 1224820). Note: % is set by controls: 0 for no effect and ±100 for the full control effect. Summed up: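 Luminescence readout (One-Glo, 30 min RT) from NTP-supplied ERR cell line exposed to compounds for 18 h at 37 C. Cells seeded 2,000 per well and pre-incubated 6 h before pin-tool compound transfer.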
The test system of assay [19] is estrogen-related receptor alpha (ERRalpha) with PGC-1alpha coactivator, human. Briefly: qHTS assay to identify small molecule antagonists of the estrogen related receptor signaling pathway with the pleiotropic PPARgamma coactivator (PGC) (AID 1224821; calls by dose curve). Summed up: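 PGC/ERR reporter cells; 6 h pre-incubation 37 C/5% CO2; pin-tool compound in DMSO, 18 h 37 C; One-Glo added, 30 min RT; luminescence read. qHTS antagonist mode.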

A short description of assay [20]: qHTS assay to identify small molecule agonists of the estrogen related receptor signaling pathway with the pleiotropic PPARgamma coactivator (PGC) (AID 1224823). Note: % is set by controls: 0 for no effect and ±100 for the full control effect. The essentials: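 Luminescence readout (One-Glo, 30 min RT) from PGC/ERR cell line treated 18 h at 37 C with pin-tool-delivered DMSO compound solutions; cells plated 6 h before dosing. Quantitative HTS format.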

Each structure is given as a SMILES string. Values joined by “and” are separate entries in the source; they are usually repeats but may differ in a detail not shown here. Equal values may be shown once. Inconclusive results are not listed. Where a structure was tested more than once in an assay, its records may differ in their call. Active and inactive are the calls of the source. Unless noted, calls come from the whole dose curve; as a rule, active = well fitted curve in the direction sought with a large enough effect in the repeat runs; inconclusive = weak or mixed curves; inactive = no such curve, though single readings can be large; an effect the other way counts as inactive or inconclusive.

Chain of Retinoic acid receptor RXR-alpha (Homo sapiens) (P19793 whole entry, looked up): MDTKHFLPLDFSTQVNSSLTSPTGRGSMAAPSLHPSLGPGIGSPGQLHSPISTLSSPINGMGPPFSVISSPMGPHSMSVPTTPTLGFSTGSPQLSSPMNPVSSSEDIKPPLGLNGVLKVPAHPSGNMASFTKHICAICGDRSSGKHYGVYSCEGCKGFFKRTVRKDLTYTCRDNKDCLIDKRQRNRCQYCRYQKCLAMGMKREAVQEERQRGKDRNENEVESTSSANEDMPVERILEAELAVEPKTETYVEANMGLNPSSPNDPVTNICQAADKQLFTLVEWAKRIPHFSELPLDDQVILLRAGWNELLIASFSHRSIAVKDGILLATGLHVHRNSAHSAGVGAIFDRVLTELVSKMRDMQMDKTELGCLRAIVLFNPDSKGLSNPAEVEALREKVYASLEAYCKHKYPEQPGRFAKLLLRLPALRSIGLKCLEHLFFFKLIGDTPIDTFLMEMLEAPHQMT
Chain of Luciferin 4-monooxygenase (Photinus pyralis) (P08659 whole entry, looked up): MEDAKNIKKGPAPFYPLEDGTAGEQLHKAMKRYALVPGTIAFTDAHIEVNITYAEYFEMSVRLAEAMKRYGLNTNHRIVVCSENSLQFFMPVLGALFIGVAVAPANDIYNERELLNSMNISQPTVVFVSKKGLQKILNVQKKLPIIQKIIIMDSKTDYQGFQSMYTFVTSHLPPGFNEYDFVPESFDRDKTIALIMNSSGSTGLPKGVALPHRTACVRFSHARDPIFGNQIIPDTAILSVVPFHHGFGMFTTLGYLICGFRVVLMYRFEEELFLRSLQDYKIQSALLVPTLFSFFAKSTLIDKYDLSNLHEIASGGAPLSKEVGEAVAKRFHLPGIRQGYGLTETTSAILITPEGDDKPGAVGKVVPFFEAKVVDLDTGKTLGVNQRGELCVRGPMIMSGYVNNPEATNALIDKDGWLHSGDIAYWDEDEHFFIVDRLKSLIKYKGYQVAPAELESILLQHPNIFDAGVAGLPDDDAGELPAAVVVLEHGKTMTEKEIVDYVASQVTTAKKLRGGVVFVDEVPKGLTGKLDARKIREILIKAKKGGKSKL

As to `NNCCc1ccccc1`, the Potency entry in assay [1], in assay [2], in assay [4], in assay [5], in assay [6] and in [7] was “inactive” in each case. Also, the Potency entry in assay [8], in assay [9], in assay [10], in assay [11] and in [13] was “inactive” each time. In addition, the compound was called inactive in assay [3]. In assay [12], the Potency was 1.37 µM (active) and 9.44 µM (active).
With `c1ccc2n[nH]nc2c1`, the Potency result in assay [14] is “inactive and 38.9 µM (active)”. In addition, the Potency entry in assay [1], in assay [2], in assay [4], in assay [5], in assay [6] and in [7] was “inactive” in each case. Also, the Potency entry in assay [8], in assay [9], in assay [10], in [15], in [11] and in assay [12] was “inactive” throughout. In addition, the Potency result in assay [13] and in assay [16] was “inactive” each time. The call in [3] was inactive.
For the compound `NC(Cc1ccc(Cl)cc1)C(=O)O` (stereo not given), the results for the activity change, negative = cytotoxicity in assay [14], in assay [4] and in assay [10] were 2.72% [at 0.55 µM] (inactive), 3.91% [at 0.628 µM] (inactive) and 5.89% [at 0.29 µM] (inactive), respectively. In addition, the viability change, negative = cytotoxic was -8.18% [at 0.628 µM] (inactive) in [1], -2.41% [at 0.29 µM] (inactive) in assay [7] and -4.51% [at 0.349 µM] (inactive) in assay [13]. Moreover, the activity, negative = cytotoxic in assay [2] was 8.56% [at 0.628 µM] (inactive). Besides, the activation was 2.37% [at 0.628 µM] (inactive) in [3], -0.248% [at 0.29 µM] (inactive) in assay [8], -0.301% [at 0.29 µM] (inactive) in assay [9] and 0.724% [at 0.756 µM] (inactive) in [12]. Also, in assay [5], the activity, negative = cytotoxicity was 3.35% [at 0.349 µM] (inactive). Besides, the activity, negative = inhibition in [11] is 4.68% [at 0.349 µM] (inactive). In addition, the Potency entry in assay [17] and in assay [19] was “inactive” throughout. Further, the outcome in assay [18] and in [20] was inactive.
Consider `CC1COc2c(N3CCN(C)CC3)c(F)cc3c(=O)c(C(=O)O)cn1c23` (stereo not given), for which the Potency result in [14], in assay [1], in assay [2], in assay [4], in assay [5] and in [6] was “inactive” throughout. Further, the Potency entry in assay [7], in assay [8], in assay [9], in [10], in [11] and in [12] was “inactive” each time. For the same compound, the Potency entry in [13] and in [16] was “inactive” each time. Moreover, the outcome in [3] was inactive.
Consider `C[N+]1([O-])CCOCC1`, for which the Potency result in assay [1], in assay [2], in [4], in assay [5], in [6] and in assay [7] was “inactive” each time. Besides, the Potency result in [8], in assay [9], in assay [10], in assay [15], in assay [11] and in assay [12] was “inactive” each time. For the same compound, the Potency result in assay [13] and in assay [16] was “inactive” in each case. In addition, the compound was classed as inactive in [3].
As for `CCn1cc(C(=O)O)c(=O)c2cc(F)c(N3CCNC(C)C3)c(F)c21` (stereo not given), the Potency result in assay [14], in assay [1], in assay [2], in assay [4], in assay [5] and in assay [7] was “inactive” in each case. Further, the Potency result in assay [8], in [9], in assay [10], in [15], in assay [11] and in [12] was “inactive” throughout. The Potency result in [17], in assay [19], in [13] and in [16] was “inactive” each time. The call in assay [3], in [18] and in assay [20] was inactive.
For `[Cl][In]([Cl])[Cl]`, the Potency entry in [1], in [2], in [4], in assay [5], in [7] and in assay [8] was “inactive” each time. The Potency result in [9], in assay [10], in assay [15], in assay [12], in assay [17] and in [13] was “inactive” throughout. For the same compound, the result in assay [3] and in assay [18] was inactive. Besides, the Potency in assay [16] is 36.6 µM (active) and 39.9 µM (active).
